Results as given in PubChem BioAssay (NCATS).
Several values for one entry are separate records, joined by “and”; a condition that tells them apart may be missing. Equal entries are not always repeated. Inconclusive results are not listed. Unmarked numbers belong to inactive results. Activity calls are given as the source filed them. Calls follow the shape of the dose curve; as a rule, active = well fitted activation curve with a large enough effect; inconclusive = small, poorly fitted or top-dose-only effect; inactive = flat fitted curve, though single readings scatter.
Potency is read from the fitted curve at half-maximal effect.

Assay: Cellular Toxicity (caspase-3) H-4-II-E (AID 663);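 as to caspase-3 activation: cells exposed to compound for 16 hr before readout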
Details: H-4-II-E rat hepatoma; Potency: caspase-3 activation; caspase-3 activation: at 92.2 µM (top of the series), scaled: DMSO 0%, 100 µM tamoxifen 100%
Source text: NIH Chemical Genomics Center [NCGC]
NIH Molecular Libraries Screening Centers Network [MLSCN]
National Institutes of Environmental Health Sciences [NIEHS]
National Toxicology Program [NTP]
We have developed a 1536-well cell-based assay for quantitative high throughput screening (qHTS) against a number of cell lines to determine in vitro caspase 3/7 of small molecules. This particular assay uses the H-4-II-E cell line which is derived from rat hepatoma.
NCGC Assay Protocol Summary:
The Caspase-Glo 3/7 assay (Promega) is a homogeneous method to measure caspase-3 and caspase-7 activities in cultured cells. The quantitation of caspase 3/7 activity is based on the cleavage of a peptide-aminoluciferin substrate. After caspase cleaves the substrate the free aminoluciferin is liberated and serves as the substrate of luciferase, which generates the light. The luminescent signal is proportional to amount of caspase 3/7 activity present.
Using the Caspase-Glo 3/7 assay, the amount of caspase 3/7 activity was measured in the H-4-II-E cell line with complete culture medium following compound treatment for 16 hours. The assay was performed in opaque white 1536-well plates. In the screen, tamoxifen and doxorubicin were used as positive controls. Library compounds were measured for their ability to cause the activation of caspase 3/7 in the cell line, as reflected by an increase in luminescence signal, in a concentration-dependent manner. Data were normalized to the controls for basal activity (DMSO only) and 100% stimulation (100 uM tamoxifen). AC50 values were determined from concentration-response data modeled with the standard Hill equation.
qHTS protocol for caspase 3/7 assay in H-4-II-E cells
[Step] [Parameter] [Value] [Description]
1. Reagent; 5 uL; 1500 H-4-II-E cells/well
2. Time; 5 hr; 37 °C incubation
4. Controls; 23 nL; Tamoxifen 0.23 uM to 100 uM & Doxorubicin 7.0 pM to 100 uM
5. Time; 16 hr; 37 °C incubation
6. Reagent; 5 uL; Caspase-Glo 3/7 reagent
7. Time; 20 min; Room Temperature
8. Detection; Luminescence; Viewlux plate reader
Keywords: caspase 3/7, apoptosis, H-4-II-E cell line, luminescence, NTPHTS, NTPHTS_NCGC, NIEHS, EPA, DSSTox, MLSMR, MLSCN, NIH Roadmap, qHTS, NCGC
In the case of `Cc1cc(O)c(C(C)(C)C)cc1Sc1cc(C(C)(C)C)c(O)cc1C`, the Potency is reported as 31.6 µM (active).
Work on `Cc1cccc(O)c1C` yielded a caspase-3 activation of 0.768%.
Compound `c1ccc2c(c1)-c1cccc3c1c-2cc1ccccc13` has a caspase-3 activation of 11.1%.
`CCC(C)Nc1ccc(NC(C)CC)cc1` (stereo not given) showed a caspase-3 activation of -5.35%.
With `O=[N+]([O-])c1cc([N+](=O)[O-])c2ccc(S(=O)(=O)O)cc2c1O` the caspase-3 activation was 0.036%.
For `CC/C(=C(\c1ccccc1)c1ccc(OCCN(C)C)cc1)c1ccc(O)cc1`, the caspase-3 activation was 124% (active).
`O=C(OCC(COC(=O)c1ccccc1)(COC(=O)c1ccccc1)COC(=O)c1ccccc1)c1ccccc1` gave a caspase-3 activation of -0.12%.
`Nc1ccc2cc3ccccc3cc2c1` showed a caspase-3 activation of -0.822%.
With `O=C(/C=C/c1ccc(O)c(O)c1)OC1C[C@](O)(C(=O)O)C[C@@H](O)[C@H]1O` (stereo not given in full) the caspase-3 activation was 0.575% and -0.278%.
Work on `CNc1ccc(O)cc1` yielded a caspase-3 activation of -5.23%.
Work on `Cc1cc(Nc2ccc(O)cc2)ccc1N` yielded a caspase-3 activation of 20.7%.
Work on `CCCCCC/C(C=O)=C\c1ccccc1` yielded a caspase-3 activation of 0.146%.
Compound `O=Cc1ccc(Cl)c(Cl)c1` has a caspase-3 activation of 0.309%.
`CN(C)c1ccc(C2(c3ccc(N(C)C)cc3)OC(=O)c3cc(N(C)C)ccc32)cc1` showed a caspase-3 activation of 0.305%.
With `O=C=Nc1ccc(Cc2ccc(N=C=O)cc2)cc1` the caspase-3 activation was 1.23%.
`Oc1ccc2cc(SSc3ccc4cc(O)ccc4c3)ccc2c1` showed a caspase-3 activation of 4.17%.
With `CN1[C@H]2CC(OC(=O)[C@H](CO)c3ccccc3)C[C@H]1[C@H]1O[C@H]12` (stereo not given in full) the caspase-3 activation was 0.771% and -1.21%.
With `Cc1ccc(S(=O)(=O)Oc2ccc(N=Nc3ccc(-c4ccc(N=Nc5c(O)ccc6cc(S(=O)(=O)O)cc(S(=O)(=O)O)c56)c(C)c4)cc3C)cc2)cc1` the caspase-3 activation was -0.204%.
Work on `CO[C@H]1/C=C/O[C@@]2(C)Oc3c(C)c(O)c4c(O)c(c5c(c4c3C2=O)NC2(CCN(CC(C)C)CC2)N=5)=NC(=O)/C(C)=C\C=C\[C@H](C)[C@H](O)[C@@H](C)[C@@H](O)[C@@H](C)[C@H](OC(C)=O)[C@@H]1C` yielded a caspase-3 activation of 2.28%.
Work on `C=C(C)c1ccccc1` yielded a caspase-3 activation of 1.07%.
`O=C1OC2(c3cc(Br)c(O)c(Br)c3Oc3c2cc(Br)c(O)c3Br)c2c(Cl)c(Cl)c(Cl)c(Cl)c21` showed a caspase-3 activation of -0.639%.
Work on `O=C1OC(O)C(C(Cl)Cl)=C1Cl` (stereo not given) yielded a caspase-3 activation of 24.6%.
Compound `c1ccc2c(c1)ccc1cc3c(ccc4ccccc43)cc12` has a caspase-3 activation of -1.53%.
Work on `ClC1=C(Cl)C(Cl)(Cl)C(Cl)=C1Cl` yielded a caspase-3 activation of 4.97%.
Compound `C/C=C1\C(=O)C[C@H]2[C@@H]3CCC4=CC(=O)CC[C@]4(C)[C@H]3CC[C@]12C` has a caspase-3 activation of 22.9%.
